This is part of a sample that, as a whole, favours compounds with a hit. Of some 83,000 tested, about 20% had one in any assay.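 Results are percent growth after 48 hours of single-concentration exposure. 100 means growth as in untreated cells, lower positive values show inhibition; negative values down to -100 show cell death.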 The source made the active and inactive calls. Rule for the calls: active = growth percent below 10; inactive = the rest.

The source of these data is PubChem BioAssay (NCI).

This assay relates to SR leukemia. Description: NCI-60 one-dose screen, 48 h (100 = growth as untreated, 0 = no growth, -100 = all killed). The following applies: 10 µM unless noted.
In the case of `CCn1cc(C(=O)O)c(=O)c2cc(F)c(N3CCN(CC(=O)Nc4ccccc4)C(C)C3)c(F)c21` (centres undefined), the growth is 109% (inactive).
Regarding `c1cc(OCCN2CCCCC2)ccc1CNc1ccc2nc(CCC3CCCCC3)[nH]c2c1`, the growth is 12.5% (inactive).
`COC1C(O)CC(OC2CC(OC3CC(O[C@@H]4C(=O)c5c(cc6cc(OC7CC(OC8CC(O)C(O)C(C)O8)C(O)C(C)O7)c(C)c(O)c6c5O)CC4[C@H](OC)C(=O)C(C)=O)OC(C)C3O)OC(C)C2O)OC1C` (some centres undefined): the growth is -5.46% (active).
Take `Cc1ccc(OCCOCCOCCOc2ccc(C)n(O)c2=S)c(=S)n1O`: the growth was 25.6% (inactive).
Take `Cn1cc(-c2csc(-c3cn(CCCN4CCOCC4)c4ccc(F)cc34)n2)c2cccnc21`: the growth was 48.4% (inactive).
To `O=C1c2cccnc2C(=O)c2c1c(C(=O)OCCc1ccccn1)c1ccccn21` belongs -10.9% (active).
The value for `C#CCOc1cccc(Nc2ncnc3c2ncn3C2CCN(C(=O)CCl)C2)c1` (centres undefined) was -23.8% (active).
As for `O=C(Cn1nc(-c2cccc3ccccc23)ccc1=O)NCc1cccc(Cl)c1`, the growth is 22.2% [50 µM] (inactive).
To `CC1(C)CC[C@]23CC[C@]4(C)[C@H](CC[C@@H]5[C@@]6(C)C/C(=C/O)C(=O)C(C)(C)[C@@H]6CC[C@]54C)[C@H]2[C@H]1OC3` belongs 95.1% (inactive); to `Clc1ccc(-c2cc(-c3ccccc3)nc(N3CCN(CCCNc4ccnc5cc(Cl)ccc45)CC3)n2)cc1`, 5.44% (active).
The value for `Nc1nc(C(=O)N/N=C/c2ccc(F)cc2)nn1-c1ccc(S(N)(=O)=O)cc1` was 98.5% (inactive); that for `CN(C)c1ccc(CNCCO)cc1` was 108% (inactive); that for `Nc1c(Br)cc2c(c1Br)Cc1cc([N+](=O)[O-])ccc1-2` was 64.3% (inactive).
On to `COC(=O)Cn1c2c(c3c(OC)cccc31)C(=O)c1ccccc1-2`, for which the growth is 84.8% (inactive).
As to `O=C(/C=C/c1ccccc1)c1ccc(-n2cc(CN3CCN(c4cc5c(cc4F)c(=O)c(C(=O)O)cn5C4CC4)CC3)nn2)cc1`, the growth was 24.1% (inactive).
Consider `Cc1cc2oc(/C=C/c3ccccc3)cc(=O)c2c(C)c1Cl`, for which the growth is 78.3% (inactive).
To `Cc1nc(N/N=C/c2cn(-c3ccccc3)nc2-c2cc3ccccc3oc2=O)sc1N=Nc1ccccc1` belongs 29.9% (inactive).
The value for `Oc1c(CN2CCC(N3CCOCC3)CC2)cc(Cc2cc(CN3CCC(N4CCOCC4)CC3)c(O)c3ncccc23)c2cccnc12` was 20% (inactive).
To `N#Cc1nn(-c2cc(=O)[nH]c3ccc(Br)cc23)c(N)c1C#N` belongs -14.2% (active).
Take `CCCCO[C@@H]1C=C2[C@H]3CC(C)(C)C(=O)C[C@]3(C(=O)O[C@@H]3O[C@H](CO[C@@H]4O[C@H](CO)[C@@H](OC5OC(C)C(O)C(O)C5O)[C@H](O)[C@H]4O)[C@@H](O)[C@H](O)[C@H]3O)CC[C@@]2(C)[C@]2(C)CC[C@H]3C(C)(C)C(=O)CC[C@]3(C)[C@@H]12` (some centres undefined): the growth was 69.9% (inactive).
The value for `CC(=O)c1c(Nc2cccc(F)c2)[nH]c2c(Cl)cc(Cl)c(Cl)c2c1=O` was 14.8% (inactive); that for `O=c1cc(CP(=O)(O)O)c2cc(O)c(-c3ccccc3)cc2o1` was 95.2% (inactive).
To `CC(=O)c1sc(-c2ccc(F)cc2)cc1O` belongs 82.6% (inactive).
Turning to `CC(=O)c1ccc(-n2cc(CN3CCN(c4cc5c(cc4F)c(=O)c(C(=O)O)cn5C4CC4)CC3)nn2)cc1`, the growth was 99.6% (inactive).
To `COc1ccc(CN2C(=O)OC(C)(COC(C)=O)C2=O)cc1` (centres undefined) belongs 94% (inactive); to `O=C1CCCC1[n+]1ccccc1` (centres undefined), 127% (inactive).
Regarding `CN(C)CCC(=O)C1CC1`, the growth is 97.3% (inactive).
The value for `Nc1ccc(-c2ccncc2)cc1NC(=O)N1CCCC1` was 91.8% (inactive); that for `O=c1oc2c(cnc3ccccc32)cc1-c1cccc(Cl)c1` was 93% (inactive).
As for `C/C(=C(\c1ccc(OCCN2CCCCCC2)cc1)c1ccc(OC(=O)c2ccccc2)cc1)c1ccc(Cl)cc1`, the growth is -16.1% (active).
To `Nc1cccc(-c2ccc(COc3ccc(CC4SC(=O)NC4=O)cc3)cc2)c1` (centres undefined) belongs 26.8% (inactive).
To `C=C(C)[C@@H]1CC[C@]2(COC3CCCCO3)CC[C@]3(C)[C@H](CC[C@@H]4[C@@]5(C)C=C(C=O)C(=O)C(C)(C)[C@@H]5CC[C@]43C)[C@@H]12` (some centres undefined) belongs -5.54% (active); to `O=C1CCCCN1c1ccc(C2=NCCCN2)cc1`, 99.8% (inactive); to `Cc1cc(=O)oc2cc(Oc3nc(Br)cn4c(Br)cnc34)ccc12`, 69.4% (inactive).
Take `C=CN(C(=O)N1CCN(c2cc3c(cc2F)c(=O)c(C(=O)O)cn3C2CC2)CC1)c1nc(-c2ccc(Cl)cc2)cs1`: the growth is 33.2% (inactive).
For `Cc1ccccc1N1CCN(C(=S)c2ccccc2)CC1`, the growth was 104% (inactive).
`COc1ccc(Cl)cc1Nc1nc(C(F)(F)F)ccc1C(=O)N/N=C/c1ccc([N+](=O)[O-])cc1`: the growth was 0.718% (active).
The value for `O=C(Nc1nc(Cl)nc(Nc2ccc(N3CCOCC3=O)cc2)n1)c1ccc(Cl)s1` was 7.06% (active); that for `COCCOC(C)C(/C=N/NC(N)=S)=N/NC(N)=S` (centres undefined) was 53.2% (inactive).
